Data reported in PubChem BioAssay (Tox21).
Results filed as inconclusive are left out. The source made the active and inactive calls. Unless noted, calls come from the whole dose curve; as a rule, active = well fitted curve in the direction sought with a large enough effect in the repeat runs; inconclusive = weak or mixed curves; inactive = no such curve, though single readings can be large; an effect the other way counts as inactive or inconclusive.

What was measured:
[1] = qHTS assay to identify small molecule agonists of the RXR signaling pathway - cell viability counter screen (AID 1159529); settings: RXR-alpha-bla HEK293T viability, CellTiter-Glo, 16 h; series mostly up to 76.8 µM; note: nearly all actives have a fitted effect of over 50% in size
Procedure, shortened: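 RXR-alpha-UAS-bla HEK 293T cells in medium with 2% charcoal-stripped FBS were preincubated 5 hr, then exposed to compounds for 16 hr at 37 C. Viability was read as CellTiter-Glo luminescence after 30 min at room temperature.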

[2] = qHTS assay to identify small molecule antagonists of the retinoid acid receptor (RAR) signaling pathway - cell viability counter screen (AID 1159551); settings: C3RL4 cells viability, ATP luminescence (CellTiter-Glo), 6 h; series mostly up to 92.4 µM; note: nearly all actives have a fitted effect of over 35% in size
Procedure, shortened: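 Retinol-stimulated (1 uM final) C3RL4 cells, compound 6 h, 37 C; readout CellTiter-Glo luminescence (ATP) after 30 min RT incubation.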

[3] = qHTS assay to identify small molecule antagonists of the retinoic acid receptor (RAR) signaling pathway (AID 1159552; note: nearly all actives have a fitted effect of over 50% in size); settings: C3RL4 RARE luciferase reporter, retinol-stimulated, 6 h; series mostly up to 92.4 µM
Procedure, shortened: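 RARE-luc C3RL4 cells; cpds + 1 uM (final) retinol, 6 hr, 37 C/5% CO2; luciferase reagent, 30 min RT, luminescence readout. Inhibitors of retinol-driven signal scored.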

[4] = qHTS assay to identify small molecule agonists of the retinoic acid receptor (RAR) signaling pathway (AID 1159553); settings: C3RL4 RARE luciferase reporter, agonist, 6 h; series mostly up to 73.3 µM; note: potency is the fitted concentration of half-maximal effect
Procedure, shortened: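 Reporter readout comes from luciferase under RARE control in C3RL4 cells; compound exposure lasts 6 hr at 37 C in 5% CO2, and luminescence is recorded following a 30 min room-temperature incubation with reagent.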

[5] = qHTS assay to identify small molecule antagonists of the estrogen related receptor (ERR) signaling pathway from Tox21 library - cell viability counter screen (AID 1224834); settings: ERR reporter cells viability, CellTiter-Fluor, 17.5 h; series mostly up to 92.4 µM; note: nearly all actives have a fitted effect of over 30% in size
Procedure, shortened: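 After 17.5 h of compound exposure at 37 C, ERR cells are incubated with CellTiter-Fluor for 30 min and fluorescence intensity serves as the viability measure.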

[6] = molecular target: Luciferin 4-monooxygenase (Photinus pyralis) (UniProt P08659); test: qHTS assay to identify small molecule inhibitors of firefly luciferase (AID 1224835); note: nearly all actives have a fitted effect of over 25% in size; note: potency is the fitted concentration of half-maximal effect; settings: purified P. pyralis luciferase, luminescence inhibition; series mostly up to 115 µM
Luciferin 4-monooxygenase (Photinus pyralis), sequence (P08659 whole entry, looked up): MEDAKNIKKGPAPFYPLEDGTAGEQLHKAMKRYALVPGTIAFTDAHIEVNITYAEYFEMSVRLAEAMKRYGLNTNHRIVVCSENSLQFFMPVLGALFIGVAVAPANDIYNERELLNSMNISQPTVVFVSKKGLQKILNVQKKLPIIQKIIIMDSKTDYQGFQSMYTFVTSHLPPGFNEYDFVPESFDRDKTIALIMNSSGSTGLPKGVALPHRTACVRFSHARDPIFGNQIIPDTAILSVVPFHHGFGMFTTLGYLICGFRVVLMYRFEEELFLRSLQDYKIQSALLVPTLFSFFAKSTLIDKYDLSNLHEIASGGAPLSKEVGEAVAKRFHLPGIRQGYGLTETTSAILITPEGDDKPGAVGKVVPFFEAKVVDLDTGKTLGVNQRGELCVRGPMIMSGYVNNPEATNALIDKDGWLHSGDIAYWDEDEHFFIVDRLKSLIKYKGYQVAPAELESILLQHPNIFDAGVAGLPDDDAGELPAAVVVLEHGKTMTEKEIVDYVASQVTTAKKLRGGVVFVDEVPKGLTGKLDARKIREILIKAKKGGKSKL
Procedure, shortened: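 Inhibition of purified Photinus luciferase is measured by luminescence. Substrate levels (D-luciferin, ATP) sit at their KM values. Each compound is tested in a concentration series.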

[7] = qHTS assay to identify small molecule agonists of the constitutive androstane receptor (CAR) signaling pathway - cell viability counter screen (AID 1224836); settings: HepG2-CYP2B6-hCAR viability, CellTiter-Fluor, 23 h, PK11195 added to every well; series mostly up to 92.4 µM; note: nearly all actives have a fitted effect of over 45% in size
Procedure, shortened: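 HepG2 cells stably carrying hCAR and a CYP2B6-2.2kb reporter were plated 4 h, then given compounds at 15 concentrations plus PK11195 (final 0.75 uM). After 23 h at 37 C, viability was read by CellTiter-Fluor fluorescence.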

[8] = qHTS assay to identify small molecule antagonists of the constitutive androstane receptor (CAR) signaling pathway - cell viability counter screen (AID 1224837); settings: HepG2-CYP2B6-hCAR viability, CellTiter-Fluor, 23 h, co-treated with 50 nM CITCO; series mostly up to 92.4 µM; note: nearly all actives have a fitted effect of over 45% in size
Procedure, shortened: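 Counter screen run in HepG2-CYP2B6-hCAR cells: 4 hr settle, compound titration (15 concentrations) with 50 nM CITCO, 23 hr at 37 C/5% CO2, CellTiter-Fluor fluorescence.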

[9] = molecular target: Nuclear receptor subfamily 1 group I member 3 (Homo sapiens) (UniProt Q14994); test: qHTS assay to identify small molecule antagonists of the constitutive androstane receptor (CAR) signaling pathway (AID 1224838); settings: HepG2-CYP2B6-hCAR luciferase, CITCO-stimulated, 24 h; series mostly up to 92.4 µM; note: nearly all actives have a fitted effect of over 40% in size
Nuclear receptor subfamily 1 group I member 3 (Homo sapiens), sequence (Q14994 whole entry, looked up): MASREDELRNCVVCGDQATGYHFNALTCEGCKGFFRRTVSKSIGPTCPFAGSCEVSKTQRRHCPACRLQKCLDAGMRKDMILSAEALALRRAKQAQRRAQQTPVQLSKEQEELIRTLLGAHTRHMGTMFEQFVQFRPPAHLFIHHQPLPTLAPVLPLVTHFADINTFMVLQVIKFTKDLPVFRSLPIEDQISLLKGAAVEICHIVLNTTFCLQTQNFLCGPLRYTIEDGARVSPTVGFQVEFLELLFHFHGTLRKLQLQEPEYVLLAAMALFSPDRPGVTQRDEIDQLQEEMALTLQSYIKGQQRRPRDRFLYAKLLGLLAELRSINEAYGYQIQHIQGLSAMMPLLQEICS
Procedure, shortened: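 Cell line: HepG2 double-stable for hCAR and CYP2B6-2.2kb reporter. Agonist: CITCO, 50 nM final. Compounds: 15 concentrations, 24 h, 37 C. Detection: ONE-Glo luminescence.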

[10] = molecular target: Nuclear receptor subfamily 1 group I member 3 (Homo sapiens) (UniProt Q14994); test: qHTS assay to identify small molecule agonists of the constitutive androstane receptor (CAR) signaling pathway (AID 1224839); settings: HepG2 hCAR CYP2B6-luciferase, agonist mode, 24 h; series mostly up to 92.4 µM; note: nearly all actives have a fitted effect of over 15% in size; note: potency is the fitted concentration of half-maximal effect
Procedure, shortened: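 HepG2 cells stably expressing hCAR and a CYP2B6-2.2kb luciferase reporter were treated with compounds at 15 concentrations plus 0.75 uM PK11195 (final) for 24 h at 37 C; luminescence was read after ONE-Glo addition.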

[11] = qHTS assay to identify small molecule antagonists of the estrogen related receptor signaling pathway with the pleiotropic PPARgamma coactivator (PGC) from Tox21 10K library - cell viability counter screen (AID 1224840; active = well fitted cell-killing curve with a large enough effect in the repeat runs, not every such curve was filed as active; note: nearly all actives have a fitted effect of over 40% in size); settings: PGC/ERR reporter cells viability, CellTiter-Fluor, 17.5 h; series mostly up to 92.4 µM
Procedure, shortened: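 Following seeding of 2,000 PGC/ERR cells/well and 6 hours' incubation, test compounds were delivered in DMSO. The plates then sat 17.5 hours at 37 C before a fluorogenic live-cell protease reagent (CellTiter-Fluor) was read after 30 min.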

[12] = qHTS assay to identify small molecule antagonists of the estrogen related receptor signaling pathway with the pleiotropic PPARgamma coactivator (PGC) from Tox21 10K library (AID 1224841; call rule not given here; note: actives are mostly falling curves and most rising ones were filed inactive; nearly all actives have a fitted effect of over 50% in size); settings: PGC/ERR reporter cell line, ONE-Glo luciferase, 18 h; series mostly up to 92.4 µM
Procedure, shortened: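 qHTS antagonist format: PGC/ERR cells, 2k/well, compound in DMSO by pin transfer after 6 h attachment, 18 h treatment at 37 C, One-Glo luminescence read at 30 min.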

[13] = qHTS assay to identify small molecule agonists of the estrogen related receptor signaling pathway with the pleiotropic PPARgamma coactivator (PGC) from Tox21 10K library (AID 1224842); settings: PGC/ERR reporter cell line, luciferase ONE-Glo, 18 h; series mostly up to 92.4 µM; note: nearly all actives have a fitted effect of over 15% in size; note: potency is the fitted concentration of half-maximal effect
Procedure, shortened: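 Luminescence from One-Glo (30 min, room temperature) measured after PGC/ERR cells had 18 h at 37 C with pinned compound (23 nL in DMSO). Cells had been seeded at 2,000 per well and pre-incubated 6 h.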

[14] = molecular target: Retinoic acid receptor RXR-alpha (Homo sapiens) (UniProt P19793); test: qHTS assay to identify small molecule agonists of the RXR signaling pathway (AID 1159527; calls by dose curve; note: nearly all actives have a fitted effect of over 35% in size); settings: HEK293T RXRa-UAS-bla, beta-lactamase ratio, 16 h; series mostly up to 76.8 µM
Retinoic acid receptor RXR-alpha (Homo sapiens), sequence (P19793 whole entry, looked up): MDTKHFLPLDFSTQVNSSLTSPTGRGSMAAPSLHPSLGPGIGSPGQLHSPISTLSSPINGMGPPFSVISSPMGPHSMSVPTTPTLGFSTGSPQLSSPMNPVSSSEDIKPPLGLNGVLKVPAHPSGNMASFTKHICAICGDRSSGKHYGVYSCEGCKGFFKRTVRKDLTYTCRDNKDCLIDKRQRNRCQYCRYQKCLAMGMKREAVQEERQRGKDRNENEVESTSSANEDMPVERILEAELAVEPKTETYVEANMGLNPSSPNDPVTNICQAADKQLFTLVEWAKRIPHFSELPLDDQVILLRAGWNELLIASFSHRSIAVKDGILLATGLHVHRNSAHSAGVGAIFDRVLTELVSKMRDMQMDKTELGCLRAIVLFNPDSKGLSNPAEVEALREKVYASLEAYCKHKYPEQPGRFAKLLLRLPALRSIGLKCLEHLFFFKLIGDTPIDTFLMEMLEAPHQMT
Procedure, shortened: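 GeneBLAzer RXR-alpha-UAS-bla HEK 293T cells in medium with 2% charcoal-stripped FBS, pre-incubated 5 hr at 37 C, then exposed to compounds 16 hr. Beta-lactamase reporter read by FRET substrate, 2 hr room temperature, 460/530 nm emission.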

[15] = qHTS assay to identify small molecule antagonists of the estrogen related receptor (ERR) signaling pathway - cell viability counter screen (AID 1224818); settings: ERR reporter cell line viability counter screen; series mostly up to 46.1 µM
Procedure, shortened: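 After a 6 h pre-incubation, ERR cells were dosed by pin tool with compounds, positive/negative controls or DMSO alone. Following 17.5 h at 37 C and 30 min with CellTiter-Fluor, fluorescence was recorded.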

[16] = qHTS assay to identify small molecule antagonists of the estrogen related receptor signaling pathway with the pleiotropic PPARgamma coactivator (PGC) cell viability counter screen (AID 1224822); settings: ERR/PGC reporter cell line viability counter screen; series mostly up to 46.1 µM
Procedure, shortened: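 PGC/ERR cells were plated at 2,000 per well and allowed 6 h to settle before compound addition. Following 17.5 h at 37 C, CellTiter-Fluor reagent was added and fluorescence was read 30 min later.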

Measured: Potency

CCO[Si](CCCN=C=O)(OCC)OCC
not listed: [14] | [15] | [16]
inactive: all other assays above

CCCCCCCCC=O
not listed: [1] | [2] | [3] | [4] | [15] | [16]
inactive: all other assays above

N[C@@H](CS)C(=O)O
inactive: [14] | [5] | [6] | [7] | [8] | [11]

O=C(O)c1ccccc1S
inactive: [14] | [5] | [6] | [7] | [8] | [9] | [10] | [11]

CCCOc1ccccc1-c1nc2n[nH]nc2c(=O)[nH]1
not listed: [12] | [13] | [14]
inactive: all other assays above

CC(C)=CCC/C(C)=C/C(=O)O
inactive: [1] | [2] | [5] | [6] | [7] | [8] | [11]

c1ccc(SCCSc2ccccc2)cc1
active: [4] 6.06 µM | [6] 7.9 µM | [10] 17.1 µM | [13] 5.4 µM
not listed: [7] | [14] | [15] | [16]
inactive: all other assays above

CC(C)COC(=O)C(C)C
not listed: [7] | [12] | [14] | [15] | [16]
inactive: all other assays above

CC(=O)O[C@H](CC(=O)[O-])C[N+](C)(C)C
inactive: [1] | [2] | [5] | [6] | [8] | [11] | [12] | [13]

CC(C)(C)C(=O)/C=C/c1ccc(Cl)cc1
active: [6] 25.2 µM
not listed: [14] | [15] | [16]
inactive: all other assays above

CC(C)(O)Cc1ccccc1
not listed: [14] | [15] | [16]
inactive: all other assays above

Cc1cc(C)cc(OCC2CNC(=O)O2)c1 (stereo not drawn)
inactive: [1] | [2] | [5] | [6] | [8] | [11]

O=S(=O)(O)c1ccccc1O
not listed: [14] | [15] | [16]
inactive: all other assays above
